TGFb inhibitor – qHTS for Inhibitors of TGF-b; HepG2 CAGA-GFP TGF-b/SMAD3 reporter, GFP fluorescence, 18 h; TGF-beta stimulated, 500 pg/mL final; Potency, µM (titrated, usually from 46.1 µM), most hits filed as inhibitors; hit rate 1.2% among 410,000; AID 588855, 2011; further: nearly all actives have a fitted effect of over 65% in size
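Inhibition was scored as loss of TGF-beta-induced (500 pg/mL final, 18 hours, 37 degrees C) GFP in HEPG2 cells carrying a CAGA-GFP reporter, in DMEM with 1% FBS. Well GFP was summed per cell; Activity was normalised to unstimulated and stimulated DMSO wells, then concentration-response fitting.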
ATXN2 expr inh – Primary qHTS for Inhibitors of ATXN expression; HEK-293 ATXN2-luciferase reporter, luminescence, 24 h; Potency, µM (titrated, usually from 57 µM), actives largely listed as inhibitors; hit rate 0.72% among 360,000; AID 1745845, 2022; further: nearly all actives have a fitted effect of over 55% in size
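ATXN2-luciferase reporter cells (luciferase flanked by upstream and downstream ATXN2 gene portions) were treated 24 h at 37 °C with compounds at up to 57 uM. SteadyGlo luminescence gave expression; GF-AFC fluorescence gave viability.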
ATXN viability – Viability Counterscreen for Primary qHTS for Inhibitors of ATXN expression | S2 cells (HEK-293 line with an ATXN2-luciferase reporter) viability, CellTiter-Fluor protease fluorescence, 24 h | Potency, µM (highest dose often 56.7 µM), usual class: cytotoxic | hit rate 0.49% among 400,000; further: nearly all actives have a fitted effect of over 40% in size
TDP1 cell CPT – qHTS for Inhibitors of human tyrosyl-DNA phosphodiesterase 1 (TDP1): qHTS in cells in presence of CPT | AID 686979, 2013 | chicken DT40 Tdp1-/-;hTDP1 cells + 20 nM CPT, ATP luminescence, 48 h | hit rate 12% among 420,000 | Potency, µM (titrated, usually from 46.2 µM), hits mostly inhibitors; further: nearly all actives have a fitted effect of over 55% in size
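Cell growth measured by CellTiter-Glo luminescence after a minimum 48 h, 37 C compound exposure with 20 nM CPT in Tdp1-knockout DT40 cells stably expressing hTDP1, seeded 400/well; qHTS titration format.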
DT40 TDP1 no CPT – qHTS for Inhibitors of human tyrosyl-DNA phosphodiesterase 1 (TDP1): qHTS in cells in absence of CPT | DT40 Tdp1-/- hTDP1 cells, no CPT, ATP luminescence, 48 h | Potency, µM (series often up to 46.2 µM), actives largely listed as inhibitors | hit rate 15% among 420,000; further: nearly all actives have a fitted effect of over 55% in size
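A cellular qHTS used chicken DT40 cells lacking endogenous Tdp1 but carrying stably transfected human TDP1. Compounds were applied without camptothecin, and cell growth kinetics were judged by ATP-dependent luminescence after ≥48 hr.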
HepG2 viability – qHTS for Inhibitors of TGF-b: Cytotox Counterscreen; HepG2 CAGA-GFP viability, ATP luminescence, 18 h; Potency, µM (highest dose often 46.1 µM), most hits filed as cytotoxic; hit rate 0.76% among 410,000
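HepG2 CAGA-GFP cells (1000/well, DMEM with 1% FBS) received compound, then TGF-beta at 500 pg/mL final, and were incubated 18 hours at 37 degrees C. Viability was read by CellTiter-Glo luminescence. Media-only wells were set as complete cell-killing and DMSO as no toxicity.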
Numbers stand for hits; - = inactive; ? = inconclusive; . = not tested or not shown; [ ] = remark or other dose. Most compounds without a hit are left out; they make up all but 17% or so of the library. The call rests on the fitted dose curve; in most records, active means well fitted curve in the direction sought with a large enough effect; inconclusive means small, poorly fitted or top-dose-only effect, or another doubt; inactive means no such curve, though single readings can be large; an effect the other way counts as inactive or inconclusive.

SMILES	TGFb inhibitor	ATXN2 expr inh	ATXN viability	TDP1 cell CPT	DT40 TDP1 no CPT	HepG2 viability
COc1cnc(-c2ccccn2)nc1Oc1cccc(Cl)c1	-	-	?	18µM	8.2µM	-
Cc1ccc(C)c(NC(=S)N/N=C2/CCCCc3ccccc32)c1	-	-	-	?	?	-
O=C(Nc1ccn(CCCN2CCN(c3ccccn3)CC2)c(=O)n1)OCc1ccccc1	-	-	-	?	?	-
CCc1c(C)c(C#N)c2[nH]c3ccccc3n2c1=S	?	?	.	12µM	12µM	-
CS(=O)(=O)c1ccccc1C(=O)Nc1cc2c(cc1C(=O)O)OCCCO2	-	-	-	-	-	-
O=C(/C=C/c1ccnc2ccccc12)c1cccs1	?	-	?	4.6µM	13µM	5.6µM
Cc1c(C(C)(C)O)[nH]c2cc(C(F)(F)F)ccc12	-	-	-	?	13µM	-
COc1cccc(CN2CCN(CC(=O)Nc3ccccc3Cl)CC2)c1	-	-	-	?	16.4µM	-
NS(=O)(=O)c1ccc(CCNC(=O)C(=O)NCC2OCCN2S(=O)(=O)c2cc(F)ccc2F)cc1 (centres undefined)	-	-	-	-	-	-
COC(=O)c1ccc(C23CC4(C2)[C@H](CN(CC2CCCCC2)[C@@H]4c2ccccc2)C3c2ccccc2)cc1 (some centres undefined)	-	-	-	26µM	?	-
O=C(COn1nnc2ccccc21)NCC1CCCCC1	-	-	-	-	-	-
O=C(Nc1cnn(C23CC4CC(CC(C4)C2)C3)c1)c1cnn2c(C(F)(F)F)cc(-c3ccco3)nc12	-	22.4µM	?	18.4µM	15.8µM	-
O=S(=O)(Nc1ccc(-n2cccc2)cc1)c1ccc(Cl)c(Cl)c1	11µM	.	-	?	?	-
COc1cccc2sc(Nc3nc4ccc(NC(C)=O)cc4s3)nc12	?	-	-	?	?	-
COc1ccc(CN2CCN(Cc3c[nH]c4ccccc34)CC2)cc1OC	-	.	-	-	-	-
CCOc1ccc(C(=O)Nc2ccc(-c3nc4cc(CC)ccc4o3)cc2)cc1	-	.	.	3.7µM	?	-
CC(=O)N/C(=C\c1ccccc1)C(=O)OCc1ccccc1	-	-	-	-	-	-
Cc1cc2ccccn2c1C(=O)c1cccc([N+](=O)[O-])c1	-	.	-	?	?	-
O=C(Nc1ccc2c(c1)OCO2)C1Cc2c(-c3ccccc3Oc3ccccc3)ccnc2O1 (centres undefined)	-	?	?	?	?	-
O=C(Nc1ccc(S(=O)(=O)N2CCCC2)cc1)c1ccc(CN2CCOCC2)cc1	?	?	?	?	?	-
COc1ccccc1N1CCN(CCCN2C(=O)C3CCCN3C2=O)CC1 (centres undefined)	-	-	-	-	-	-
COCCNS(=O)(=O)c1ccc2c3c(cccc13)C(=O)N2C	-	-	.	-	-	-
COc1ccc(-c2cc(C(=O)N3CCCC(C(F)(F)F)C3)c3ccccc3n2)cc1OC (centres undefined)	-	-	-	?	20.6µM	-
CCCCNC(=O)C1(C)CCN1C(=O)c1oc2ccccc2c1C (centres undefined)	-	-	-	?	?	-
Cc1cc(C)cc(NC(=O)c2cccc(NC(=O)c3ccco3)c2)c1	-	.	-	?	29.1µM	-
SMILES	TGFb inhibitor	ATXN2 expr inh	ATXN viability	TDP1 cell CPT	DT40 TDP1 no CPT	HepG2 viability
CC(C)c1cc(C(C)C)c(S(=O)(=O)N2c3ccccc3[C@@]3(Br)C[C@H]4C(=O)N[C@@H](Cc5ccccc5)C(=O)N4[C@@H]23)c(C(C)C)c1	8.9µM	-	-	12µM	12µM	-
N=c1c(C(=O)NCC2CCCO2)cc2c(=O)n3ccccc3nc2n1Cc1ccccc1 (centres undefined)	-	-	.	-	-	-
N#Cc1ccc(NS(=O)(=O)c2ccc(-c3cnc(C4CC4)o3)cc2)cc1	?	-	-	18µM	?	-
COCCNC(=S)Nc1ccc2nc(N3CCN(C)CC3)cc(C)c2c1	-	-	-	-	?	-
CCN1CCN(CCNC(=O)CCc2c(C)c3c(C)nn(-c4ccccc4)c3n(C)c2=O)CC1	-	-	?	?	?	-
CC1CN(C(=S)SCC(=O)c2ccc(Cl)cc2)CC(C)O1 (centres undefined)	-	-	-	4.1µM	2.6µM	-
CC1(C)Cc2cccc(Oc3cc(NN4CCCCC4)c([N+](=O)[O-])cc3[N+](=O)[O-])c2O1	-	-	-	?	16.4µM	-
Cc1ccccc1-c1nnc(SCC(=O)Nc2cccnc2Cl)o1	-	?	-	13µM	16µM	-
CC1(C(=O)Nc2ccc(Cl)c(C(F)(F)F)c2)Cc2c(-c3ccc4c(c3)OCO4)ccnc2O1 (centres undefined)	?	-	-	?	?	-
COc1ccc(CCN2C(=O)c3cccc4cccc(c34)C2=O)cc1OC	-	-	-	-	?	-
COc1ccc(C(C)=O)cc1CC(=O)NC1CCCCCC1	-	-	-	-	-	-
CCC1CCCCN1CCCNC(=O)CN1C(=O)c2cccnc2Oc2ccc(C)cc21 (centres undefined)	-	-	-	-	-	-
COc1ccc(CNC(=O)c2cc3c(=O)oc4ccc(C)cc4c3s2)c(OC)c1	-	-	-	-	-	-
N#Cc1ccc(C(=O)Nc2ccc(Cl)c(-c3nc4cc(Cl)ccc4o3)c2)c(F)c1	-	-	?	23µM	18µM	-
CCOC(=O)c1ccc(NC(=O)C2CCCN(c3ccc(Sc4ccc(C)cc4)nn3)C2)cc1 (centres undefined)	-	-	-	?	8.2µM	-
COc1ccc(C(=O)NC(=S)NNC(=O)c2cnccn2)cc1	-	?	-	21µM	21µM	-
C(=C\c1c[nH]c2ccccc12)/c1ccc2ccccc2n1	-	.	.	?	?	-
CCOC(=O)C1=C(CSc2nc(C)cc(C)c2C#N)OC(N)=C(C#N)C1c1ccccc1 (centres undefined)	-	-	-	?	23.1µM	-
CC(C)CC1C(C#N)=C(N)OC2=C1C(=O)CC(c1ccccc1)C2 (centres undefined)	-	-	-	-	-	-
O=C(NCc1ccccc1)C1CCC(=O)N(CC2CCCCC2)C1 (centres undefined)	-	-	-	-	-	-

Assay outcomes as filed in PubChem.
